For orientation: inhibition means the relative decrease from the control value, in per cent.

This is an account of results in ChEMBL document CHEMBL1961873, “Compounds: GSK PKIS; Assays: Nanosyn kinase panel” (2012).

In test [1] the target is Tyrosine-protein kinase Fyn (Homo sapiens) (UniProt P06241). The note with it: at 1 µM.
The target of test [2] is Tyrosine-protein kinase HCK (Homo sapiens) (UniProt P08631). Conditions: at 0.1 µM.
For test [3] the target is unchanged. Conditions: at 1 µM.
Test [4] concerns the target Insulin-like growth factor 1 receptor (Homo sapiens) (UniProt P08069). Conditions: at 0.1 µM.
For test [5] the target is unchanged. The note with it: at 1 µM.
Test [6] concerns the target Insulin receptor (Homo sapiens) (UniProt P06213). Conditions: at 0.1 µM.
Test [7] shares this target. The note with it: at 1 µM.
Test [8] deals with Insulin receptor-related protein (Homo sapiens) (UniProt P14616). The note with it: at 0.1 µM.
The target is the same in test [9]. Conditions: at 1 µM.
For test [10], the target named is T1, Tyrosine-protein kinase ITK/TSK (Homo sapiens) (UniProt Q08881).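 Further: mean percent inhibition of ITK from the GSK PKIS screen.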
T1 sequence (whole entry): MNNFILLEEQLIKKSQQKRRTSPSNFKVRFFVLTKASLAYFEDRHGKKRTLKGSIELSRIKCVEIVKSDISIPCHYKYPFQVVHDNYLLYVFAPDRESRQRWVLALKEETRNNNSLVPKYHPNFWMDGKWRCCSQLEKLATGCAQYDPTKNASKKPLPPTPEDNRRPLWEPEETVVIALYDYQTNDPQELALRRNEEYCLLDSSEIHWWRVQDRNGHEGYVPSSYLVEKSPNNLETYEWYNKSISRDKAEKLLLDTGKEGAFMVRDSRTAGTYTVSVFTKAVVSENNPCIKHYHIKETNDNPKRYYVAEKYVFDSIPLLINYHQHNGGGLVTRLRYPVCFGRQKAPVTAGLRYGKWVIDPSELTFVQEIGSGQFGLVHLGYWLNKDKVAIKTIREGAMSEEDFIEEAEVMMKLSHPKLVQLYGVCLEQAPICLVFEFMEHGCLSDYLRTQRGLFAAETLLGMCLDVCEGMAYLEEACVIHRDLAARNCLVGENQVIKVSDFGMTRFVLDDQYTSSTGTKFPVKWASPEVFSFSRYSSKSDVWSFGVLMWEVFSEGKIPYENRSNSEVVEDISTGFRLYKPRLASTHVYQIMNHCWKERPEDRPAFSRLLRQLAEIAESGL
The note with it: at 0.1 µM.

“And” between values parts separate entries of the source, which are not always exact repeats. Equal entries are not always repeated.

Tyrosine-protein kinase Fyn (Homo sapiens), sequence (P06241 2-537 limits assumed): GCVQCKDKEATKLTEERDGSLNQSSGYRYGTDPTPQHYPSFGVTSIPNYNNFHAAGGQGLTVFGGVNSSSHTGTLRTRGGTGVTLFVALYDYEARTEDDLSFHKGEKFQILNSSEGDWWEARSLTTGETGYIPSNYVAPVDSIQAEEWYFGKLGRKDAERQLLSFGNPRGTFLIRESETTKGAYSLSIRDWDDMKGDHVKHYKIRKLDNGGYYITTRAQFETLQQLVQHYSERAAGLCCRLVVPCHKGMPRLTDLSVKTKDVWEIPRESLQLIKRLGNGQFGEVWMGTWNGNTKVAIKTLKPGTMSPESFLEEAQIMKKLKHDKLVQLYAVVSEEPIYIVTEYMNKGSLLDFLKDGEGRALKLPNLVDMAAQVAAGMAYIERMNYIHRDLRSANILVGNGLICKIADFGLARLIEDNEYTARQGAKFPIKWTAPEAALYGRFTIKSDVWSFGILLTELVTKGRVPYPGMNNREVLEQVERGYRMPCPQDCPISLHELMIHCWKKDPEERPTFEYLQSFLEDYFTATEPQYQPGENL
Insulin receptor-related protein (Homo sapiens), sequence (P14616 27-742 limits assumed): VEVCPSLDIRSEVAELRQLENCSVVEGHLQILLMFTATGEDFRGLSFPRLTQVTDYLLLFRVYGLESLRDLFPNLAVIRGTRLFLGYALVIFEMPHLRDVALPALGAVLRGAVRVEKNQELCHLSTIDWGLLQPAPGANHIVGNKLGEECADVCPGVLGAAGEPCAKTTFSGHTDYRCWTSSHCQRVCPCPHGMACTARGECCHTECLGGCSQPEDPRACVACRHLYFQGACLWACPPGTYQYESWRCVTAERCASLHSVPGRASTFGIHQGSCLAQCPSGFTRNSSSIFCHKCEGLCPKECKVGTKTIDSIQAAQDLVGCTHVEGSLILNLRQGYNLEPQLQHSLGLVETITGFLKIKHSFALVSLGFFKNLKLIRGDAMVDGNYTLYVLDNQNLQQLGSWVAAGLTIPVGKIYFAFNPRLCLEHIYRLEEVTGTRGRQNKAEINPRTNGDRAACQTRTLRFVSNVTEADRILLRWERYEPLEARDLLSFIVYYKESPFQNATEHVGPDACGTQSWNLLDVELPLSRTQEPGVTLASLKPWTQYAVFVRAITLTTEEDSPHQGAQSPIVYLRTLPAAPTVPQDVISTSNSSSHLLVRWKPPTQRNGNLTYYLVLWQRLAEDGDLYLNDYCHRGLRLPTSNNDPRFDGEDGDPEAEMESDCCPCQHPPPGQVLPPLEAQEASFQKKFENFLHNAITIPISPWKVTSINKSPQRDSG
Insulin receptor-related protein (Homo sapiens), sequence (P14616 747-1297 limits assumed): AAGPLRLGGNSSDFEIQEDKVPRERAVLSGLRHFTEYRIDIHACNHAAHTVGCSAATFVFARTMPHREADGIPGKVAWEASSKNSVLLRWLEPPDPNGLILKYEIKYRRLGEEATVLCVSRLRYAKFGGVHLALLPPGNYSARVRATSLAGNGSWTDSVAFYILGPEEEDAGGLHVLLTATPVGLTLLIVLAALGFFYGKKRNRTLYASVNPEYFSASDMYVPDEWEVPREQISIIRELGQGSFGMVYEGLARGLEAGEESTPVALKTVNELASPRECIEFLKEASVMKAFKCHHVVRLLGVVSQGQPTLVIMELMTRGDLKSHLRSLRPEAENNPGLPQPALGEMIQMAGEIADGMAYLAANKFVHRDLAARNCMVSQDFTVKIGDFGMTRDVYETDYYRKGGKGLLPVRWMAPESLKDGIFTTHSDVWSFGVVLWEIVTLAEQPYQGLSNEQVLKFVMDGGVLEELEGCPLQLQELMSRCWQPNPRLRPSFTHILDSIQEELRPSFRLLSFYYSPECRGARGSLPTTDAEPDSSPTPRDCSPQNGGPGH
Tyrosine-protein kinase HCK (Homo sapiens), sequence (P08631 2-526 limits assumed): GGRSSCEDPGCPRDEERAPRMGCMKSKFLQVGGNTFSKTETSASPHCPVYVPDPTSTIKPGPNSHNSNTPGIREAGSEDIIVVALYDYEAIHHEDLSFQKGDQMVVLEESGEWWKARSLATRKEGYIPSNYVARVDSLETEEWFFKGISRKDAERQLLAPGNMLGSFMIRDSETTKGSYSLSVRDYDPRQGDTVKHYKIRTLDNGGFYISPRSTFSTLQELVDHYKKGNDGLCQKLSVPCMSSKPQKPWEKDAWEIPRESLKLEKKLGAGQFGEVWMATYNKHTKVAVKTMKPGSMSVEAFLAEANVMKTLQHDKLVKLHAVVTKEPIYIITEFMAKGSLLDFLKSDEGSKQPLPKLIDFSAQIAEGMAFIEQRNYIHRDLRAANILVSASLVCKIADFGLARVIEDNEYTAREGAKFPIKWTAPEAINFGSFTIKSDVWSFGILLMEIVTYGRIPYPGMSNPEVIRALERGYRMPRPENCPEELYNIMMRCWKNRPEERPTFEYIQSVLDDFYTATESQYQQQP
Insulin-like growth factor 1 receptor (Homo sapiens), sequence (P08069 31-736 limits assumed): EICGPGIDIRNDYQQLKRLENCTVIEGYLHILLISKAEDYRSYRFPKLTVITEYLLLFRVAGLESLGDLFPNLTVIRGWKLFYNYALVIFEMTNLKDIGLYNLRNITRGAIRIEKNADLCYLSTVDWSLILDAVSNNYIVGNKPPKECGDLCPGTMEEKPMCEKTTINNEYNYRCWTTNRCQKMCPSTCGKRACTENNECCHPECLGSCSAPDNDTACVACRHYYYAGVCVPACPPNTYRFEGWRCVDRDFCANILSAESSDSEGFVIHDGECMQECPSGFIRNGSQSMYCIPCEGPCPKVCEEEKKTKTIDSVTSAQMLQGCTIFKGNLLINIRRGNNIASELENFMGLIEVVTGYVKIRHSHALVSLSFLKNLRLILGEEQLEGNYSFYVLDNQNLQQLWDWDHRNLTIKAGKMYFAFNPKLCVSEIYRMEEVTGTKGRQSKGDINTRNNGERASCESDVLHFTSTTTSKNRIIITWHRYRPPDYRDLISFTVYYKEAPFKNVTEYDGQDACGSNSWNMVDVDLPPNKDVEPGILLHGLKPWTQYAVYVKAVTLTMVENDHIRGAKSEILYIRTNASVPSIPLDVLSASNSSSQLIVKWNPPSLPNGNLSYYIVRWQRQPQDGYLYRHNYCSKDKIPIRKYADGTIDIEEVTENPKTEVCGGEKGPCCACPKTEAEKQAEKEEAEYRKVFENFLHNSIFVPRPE
Insulin-like growth factor 1 receptor (Homo sapiens), sequence (P08069 741-1367 limits assumed): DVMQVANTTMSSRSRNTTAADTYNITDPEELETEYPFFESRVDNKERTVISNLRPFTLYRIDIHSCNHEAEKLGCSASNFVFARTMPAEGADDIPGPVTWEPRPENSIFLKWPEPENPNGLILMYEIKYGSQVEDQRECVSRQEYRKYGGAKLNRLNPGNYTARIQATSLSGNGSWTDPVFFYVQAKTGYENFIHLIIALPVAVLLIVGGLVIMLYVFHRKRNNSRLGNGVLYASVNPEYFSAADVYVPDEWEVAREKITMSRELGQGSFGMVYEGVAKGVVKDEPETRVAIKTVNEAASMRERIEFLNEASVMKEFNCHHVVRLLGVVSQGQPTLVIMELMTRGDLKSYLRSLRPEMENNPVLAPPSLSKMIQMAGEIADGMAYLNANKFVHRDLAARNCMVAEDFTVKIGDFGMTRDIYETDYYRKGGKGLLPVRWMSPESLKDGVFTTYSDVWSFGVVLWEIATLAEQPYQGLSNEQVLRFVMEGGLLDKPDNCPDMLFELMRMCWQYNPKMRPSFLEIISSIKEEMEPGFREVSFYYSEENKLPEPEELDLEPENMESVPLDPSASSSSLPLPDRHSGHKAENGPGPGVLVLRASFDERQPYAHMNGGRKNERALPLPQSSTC
Insulin receptor (Homo sapiens), sequence (P06213 28-758 limits assumed): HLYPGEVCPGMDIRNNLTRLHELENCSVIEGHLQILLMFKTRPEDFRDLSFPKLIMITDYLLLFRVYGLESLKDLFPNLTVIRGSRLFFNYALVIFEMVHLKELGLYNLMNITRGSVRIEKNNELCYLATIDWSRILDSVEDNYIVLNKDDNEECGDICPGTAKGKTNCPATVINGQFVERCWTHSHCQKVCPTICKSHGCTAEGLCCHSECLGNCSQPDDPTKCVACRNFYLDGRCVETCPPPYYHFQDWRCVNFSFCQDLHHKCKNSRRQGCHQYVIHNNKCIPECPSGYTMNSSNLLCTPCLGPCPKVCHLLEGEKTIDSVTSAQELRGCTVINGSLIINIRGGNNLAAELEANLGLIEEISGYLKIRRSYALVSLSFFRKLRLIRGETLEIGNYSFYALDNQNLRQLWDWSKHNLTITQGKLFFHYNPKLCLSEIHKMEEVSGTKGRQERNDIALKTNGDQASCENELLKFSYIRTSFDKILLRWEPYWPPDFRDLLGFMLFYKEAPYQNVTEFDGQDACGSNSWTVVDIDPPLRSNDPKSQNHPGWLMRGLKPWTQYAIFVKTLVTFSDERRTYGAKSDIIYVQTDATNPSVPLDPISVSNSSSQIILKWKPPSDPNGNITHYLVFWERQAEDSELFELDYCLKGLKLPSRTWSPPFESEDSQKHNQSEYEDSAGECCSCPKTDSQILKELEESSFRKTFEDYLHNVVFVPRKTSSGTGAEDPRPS
Insulin receptor (Homo sapiens), sequence (P06213 763-1382 limits assumed): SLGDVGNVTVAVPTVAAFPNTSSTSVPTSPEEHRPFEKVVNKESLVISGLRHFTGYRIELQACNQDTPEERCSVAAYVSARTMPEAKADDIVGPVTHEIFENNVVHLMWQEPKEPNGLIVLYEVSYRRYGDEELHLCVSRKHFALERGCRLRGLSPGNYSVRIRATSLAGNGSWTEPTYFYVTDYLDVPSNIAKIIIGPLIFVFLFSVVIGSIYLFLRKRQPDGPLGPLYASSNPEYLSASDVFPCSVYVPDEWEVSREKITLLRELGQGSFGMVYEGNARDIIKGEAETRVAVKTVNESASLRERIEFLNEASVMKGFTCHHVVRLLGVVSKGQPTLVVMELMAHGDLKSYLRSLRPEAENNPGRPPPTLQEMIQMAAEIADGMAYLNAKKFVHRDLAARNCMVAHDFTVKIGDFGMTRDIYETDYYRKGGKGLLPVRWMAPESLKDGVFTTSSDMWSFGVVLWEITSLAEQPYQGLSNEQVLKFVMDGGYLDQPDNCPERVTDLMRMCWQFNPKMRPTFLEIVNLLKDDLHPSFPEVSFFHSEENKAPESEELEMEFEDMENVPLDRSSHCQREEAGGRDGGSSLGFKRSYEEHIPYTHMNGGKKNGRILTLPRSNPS

`CN1CCC(C(=O)Nc2n[nH]c3nc(-c4ccc(O)cc4)c(Br)cc23)CC1`: the inhibition is 2.18% and 4.52% in [1]; 3.06% and 2.78% in [2]; 6.08% and 4.64% in [3]; -4.96% and 3.55% in test [4]; -5.49% and 3.41% in [5]; 5.36% and 4.34% in test [6]. Further, the inhibition was 4.73% and 6.55% in [7]; 2.54% and -0.17% in test [8]; 2.5% and 1.64% in test [9]; -2.09% and 0.57% in [10].

As for `CN1CCN(Cc2ccc(-c3cc4ncnc(Nc5ccc(OCc6cccc(F)c6)c(Cl)c5)c4s3)o2)CC1`, the inhibition in test [1] was 9.29% and 9.99%; in test [2], 3.14% and 4.38%; in test [3] it was 7.61% and 13.1%; in [4], -0.2% and 3.7%; in test [5], 1.01% and 6.72%; in [6], 2.51% and 7.21%. The inhibition in test [7] is 3.07% and 7.9%; in test [8], 1.81% and 2.44%; in test [9], 3.22% and 4.36%; in test [10] it was 1.02% and 2.31%.

With `COC(=O)Nc1nc2ccc(Oc3ccc(NC(=O)Nc4cc(C(F)(F)F)ccc4F)cc3)cc2s1`, the inhibition in test [1] is 21.1%; in test [2], 8.79%; in [3], 28.3%; in test [4], -0.75%; in [5], 1.6%; in [6] it was 1.59%. In addition, the inhibition in test [7] was 3.09%; in test [8], -2.9%; in test [9], -1.09%; in test [10], 1.03%.

`CS(=O)(=O)Nc1ccc(-c2cc(-c3ccccc3)cc(C(N)=O)c2N)cc1`: the inhibition in test [1] was -0.83%; in [2], 2.58%; in test [3] it was 4.51%; in test [4], 15.8%; in test [5], 8.99%; in test [6], 4.43%. Besides, the inhibition is 3.29% in [7], -1.45% in [8], 0.85% in [9] and 0.8% in test [10].

With `CN1CCC(n2cnc(-c3ccc(F)cc3)c2-c2ccnc(NCCO)n2)CC1`, the inhibition in [1] is 1.8%; in [2] it was 3.07%; in [3], 9.14%; in [4], 3.65%; in [5], 4.78%; in test [6] it was 2.63%. Further, the inhibition came out at 3.28% in [7], 3.34% in test [8], 2.39% in test [9] and 1.66% in test [10].

For `FC(F)(F)CNc1nccc(-c2cnn3ncccc23)n1`, the inhibition was 0.37% in test [1]; 2.76% in test [2]; 2.72% in test [3]; 1.46% in test [4]; 1.63% in [5]; 0.86% in test [6]. Further, the inhibition in test [7] was 1.21%; in test [8], -0.18%; in [9], 1.1%; in test [10], -0.07%.

For `COc1c(C(N)=O)cc(-c2ccc(Cl)cc2)cc1-c1ccc(S(N)(=O)=O)cc1`, the inhibition in test [1] came to 2.81%; in [2], 6.39%; in [3] it was 7.93%; in test [4] it was 7.44%; in [5] it was 4.41%; in test [6], 9.51%. For the same compound, the inhibition in test [7] amounted to 5.04%; in [8], 2.33%; in test [9] it was 3.46%; in [10], 2.02%.

On to `COC(=O)Nc1nc2cc(Oc3ccc(NC(=O)Nc4ccccc4)cc3)ccc2[nH]1`, for which the inhibition in [1] is 4.68%; in [2], 2.26%; in [3], 4.53%; in test [4] it was 0.4%; in test [5], -0.2%; in test [6] it was 3.75%. For the same compound, the inhibition in [7] was 6.99%; in test [8], 0.98%; in test [9], 1.1%; in [10], -0.1%.

`COc1cc(N2CCN(C(C)C)CC2)ccc1Nc1nc(Nc2cccc3ncccc23)c2cc[nH]c2n1`: the inhibition in test [1] worked out at 2.23%; in test [2], 0.79%; in test [3], 1.71%; in test [4] it was 12%; in test [5] it was 60.5%; in [6] it was 22.6%. Also, the inhibition in test [7] was 82.1%; in [8], -1.05%; in test [9], 14.8%; in test [10], -0.09%.

For the compound `O=C(O[C@H]1CN[C@H](C#Cc2cc3ncnc(Nc4ccc(OCc5cccc(F)c5)c(Cl)c4)c3s2)C1)N1CCOCC1`, the inhibition was found to be 6.59% in [1]; 3.37% in [2]; 6.71% in test [3]; 6.13% in test [4]; 14.8% in test [5]; 7.72% in test [6]. Further, the inhibition amounted to 5.91% in test [7], 3.84% in test [8], 3.3% in test [9] and 0.99% in test [10].

Turning to `Nc1nonc1-c1nc2cnccc2n1C1CC1`, the inhibition was 1.39% and -1.43% in test [1]; 5.06% and 2.65% in [2]; 10.4% and 4.62% in test [3]; 2.14% and -5.78% in test [4]; 3.37% and -3.55% in test [5]; -0.15% and 4.69% in test [6]. Further, the inhibition in [7] was 2.19% and 6.69%; in [8] it was 2.59% and 0.39%; in test [9] it was 3.14% and 0.7%; in [10], 1.56% and -2.28%.

Take `NS(=O)(=O)c1ccc(N/N=C2\C(=O)Nc3ccc(C(=O)NCc4ccncc4)cc32)cc1`: the inhibition came to 50.9% in [1]; 5.39% in test [2]; 16.3% in [3]; 10.1% in test [4]; 9.32% in test [5]; 1.24% in test [6]. Also, the inhibition in test [7] worked out at 3.32%; in [8], 2.61%; in test [9] it was 2.45%; in test [10], 0.99%.

`O=C1Nc2ccccc2/C1=C1\CCc2cc(O)ccc21`: the inhibition turned out to be 7.65% in test [1]; 6.34% in test [2]; 14.6% in [3]; 4.61% in [4]; 12.5% in test [5]; 7.96% in test [6]. The inhibition in [7] is 23%; in test [8], 3.81%; in test [9], 2.83%; in test [10] it was 3.68%.

In the case of `CS(=O)(=O)CCNCc1ccc(-c2ccc3ncnc(Nc4ccc(OCc5ccccc5)cc4)c3c2)o1`, the inhibition is 14.9% in test [1]; 7.13% in test [2]; 14.3% in test [3]; 1.22% in [4]; 2.03% in [5]; -0.92% in test [6]. The inhibition in test [7] came out at 2.86%; in test [8], 1.91%; in [9] it was 2.07%; in test [10], 0.71%.

Regarding `CCN1CCC(C(=O)Nc2n[nH]c3nnc(-c4cccc(F)c4F)cc23)CC1`, the inhibition in [1] is 0.66%; in [2], 0.33%; in test [3], 0.65%; in [4] it was -0.72%; in [5] it was -1.06%; in test [6] it was -0.08%. For the same compound, the inhibition in test [7] is 1.38%; in [8], -1.17%; in test [9], -1.67%; in test [10], 0.47%.

`Fc1ccc(Nc2nccc(-c3c(-c4ccc(C(F)(F)F)cc4)nn4ncccc34)n2)cc1F`: the inhibition in test [1] came out at 2.19%; in test [2], 4.54%; in [3] it was 7.92%; in test [4] it was 1.9%; in test [5], 4.26%; in test [6] it was 4.61%. Further, the inhibition amounted to 3.27% in test [7], 3.45% in [8], 2.2% in [9] and 1.45% in test [10].

Consider `O=C(Nc1n[nH]c2nnc(-c3cccnc3)cc12)C1CC1`, for which the inhibition in test [1] was 4.86%; in [2], 0.81%; in [3], 2.83%; in test [4], 0.22%; in test [5], -1.27%; in test [6], 3.48%. The inhibition in test [7] was 1.82%; in [8], -0.87%; in [9], -1.01%; in [10], 0.11%.

Take `CCS(=O)(=O)c1ccc(OC)c(Nc2ncc(-c3cccc(C(C)=O)c3)o2)c1`: the inhibition in test [1] was 71.4%; in test [2] it was 11%; in [3], 71.2%; in test [4], 1.64%; in test [5], 3.11%; in test [6] it was 2.36%. In addition, the inhibition in [7] was 2.68%; in test [8], 2.22%; in test [9], 3.18%; in [10], 0.98%.

With `NS(=O)(=O)c1cccc(N/C=C2\C(=O)Nc3ccccc32)c1`, the inhibition in [1] stood at 4.25%; in test [2], 6.87%; in test [3] it was 17.6%; in [4], 2.44%; in test [5] it was 5.81%; in test [6], 5.3%. Besides, the inhibition came to 11.9% in [7], 2.22% in test [8], 2.55% in [9] and 1.13% in test [10].

Take `NC(=O)c1ccc2c(-c3ccnc(NCCCO)n3)c(-c3ccc(F)cc3)nn2c1`: the inhibition is 5.23% in test [1]; 7.1% in [2]; 15.6% in test [3]; 3.95% in test [4]; 6.12% in test [5]; 10.3% in test [6]. Further, the inhibition amounted to 6.62% in test [7], 4.18% in test [8], 4.01% in test [9] and 1.32% in [10].

On to `CCCNc1cccc(-n2ncc3c(N/N=C/c4ccncc4)ncnc32)c1`, for which the inhibition in [1] is 52.8%; in [2] it was 7.22%; in test [3] it was 35.8%; in [4] it was 0.75%; in test [5] it was -0.01%; in test [6] it was 1.6%. The inhibition in [7] worked out at 0.96%; in test [8] it was 0.19%; in test [9] it was 1.63%; in [10] it was 6.02%.

On to `c1ccc(-c2n[nH]cc2-c2ccnc(-c3ccc(OCCn4ccnc4)cc3)c2)nc1`, for which the inhibition in test [1] worked out at 7.07%; in test [2] it was 1.8%; in [3], 9.8%; in test [4], 6.59%; in test [5] it was 2.24%; in [6], 2.91%. Besides, the inhibition is 2.56% in test [7], -0.75% in test [8], -0.28% in test [9] and 0.01% in test [10].

In the case of `Cc1c2ccc(N(C)c3ccnc(Nc4cccc(S(N)(=O)=O)c4)n3)cc2nn1C`, the inhibition is 60.5% in test [1]; 31.2% in [2]; 73.8% in test [3]; -4.22% in test [4]; 13.1% in test [5]; 7.68% in test [6]. Besides, the inhibition in test [7] is 18.7%; in [8], 2.78%; in test [9], 2.81%; in test [10], -1.73%.
